Results published in PubChem BioAssay (EPA / NIEHS).
The source made the active and inactive calls. The calls were made as follows: active = hit-call score of the fitted dose curve at least 0.9, where 1 is the maximum; inactive = score below 0.9.

What was measured:
[1] = APR_HepG2_CellCycleArrest_24hr: Apredica 24-hour HepG2 Assay for Cell Cycle Arrest (AID 2282905); conditions: imaging, actives raise or lower the signal;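 also: cell cycle arrest scored as ratio of 2N to 4N nuclear DNA content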
Summary of the method: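 HepG2 cells were exposed to compounds at 0.39–200 uM (ten concentrations, duplicate) in 0.5% v/v DMSO for 24 hr. After formaldehyde fixation and Triton permeabilization, Hoechst 33342-stained nuclei were imaged at 20x; DNA content was quantified, with bidirectional fitting against DMSO.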

[2] = APR_HepG2_StressKinase_1hr: Apredica 1-hour HepG2 Assay for Stress Kinase (AID 2282906); conditions: HepG2 stress kinase (phospho-c-Jun) imaging, actives raise or lower the signal
Summary of the method: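 HepG2 cells dosed 0.39-200 uM (0.5% DMSO) for 1 h, then formaldehyde-fixed. Stress kinase read by phospho-c-Jun immunofluorescence using high-content imaging; bidirectional fit vs DMSO.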

[3] = APR_HepG2_NuclearSize_24hr: Apredica 24-hour HepG2 Assay for Nuclear Size (AID 2282907); conditions: high-content imaging, actives raise or lower the signal
Summary of the method: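 HepG2 human liver cells were exposed for 24 hr to compounds at 0.39–200 uM (ten concentrations, duplicate) in 0.5% v/v DMSO. They were then formaldehyde-fixed, Triton-permeabilized and Hoechst 33342-stained, and nuclear diameter was imaged at 20x. Bidirectional fits were made against DMSO.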

[4] = APR_HepG2_CellLoss_24hr: Apredica 24-hour HepG2 Assay for Cell Loss (AID 2282908); conditions: high-content imaging
Summary of the method: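 Compounds were tested at 0.39–200 uM in duplicate with 0.5% v/v DMSO final. Cells were then fixed in 3.7% formaldehyde, Hoechst 33342 nuclei were imaged at 20x by HCS, and cell number was fitted bidirectionally against DMSO.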

[5] = APR_HepG2_MicrotubuleCSK_24hr: Apredica 24-hour HepG2 Assay for Microtubule CSK Stabilty (AID 2282909); conditions: HepG2 microtubule cytoskeleton imaging, actives raise or lower the signal
Summary of the method: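 HepG2 cells exposed 24 h to compounds at 0.39–200 uM (duplicate, 0.5% v/v DMSO final), then fixed, permeabilized and immunostained for alpha-tubulin with Hoechst 33342. Cytoskeleton imaged at 20x; bidirectional fit versus DMSO baseline.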

[6] = APR_HepG2_MitoMembPot_24hr: Apredica 24-hour HepG2 Assay for Mitochondrial Membrane Potential (AID 2282911); conditions: imaging, actives raise or lower the signal
Summary of the method: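 Mitochondrial dye uptake (MitoTracker Red CMXRos, 250 nM, 30 min pre-fixation) in HepG2 after 24 hr compound exposure, 0.39–200 uM; ArrayScan images at 20x, activity fitted in both directions relative to DMSO.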

[7] = APR_HepG2_MitoMass_24hr: Apredica 24-hour HepG2 Assay for Mitochondrial Mass (AID 2282912); conditions: high-content imaging, actives raise or lower the signal
Summary of the method: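 Human HepG2 liver cells were exposed for 24 hr to compounds at 0.39–200 uM (duplicates, 0.5% v/v DMSO final). They were stained live with 250 nM MitoTracker Red CMXRos for 30 min, fixed in 3.7% formaldehyde, and imaged by HCS fluorescence; signals were fitted bidirectionally against DMSO.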

[8] = APR_HepG2_p53Act_24hr: Apredica 24-hour HepG2 Assay for p53 Activation (AID 2282913); conditions: high-content imaging, actives raise or lower the signal;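 also: p53 protein immunofluorescence averaged per cell in HepG2 with Hoechst nuclei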
Summary of the method: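 Following 24 hr dosing of HepG2 at 0.39–200 uM, the cells undergo formaldehyde fixation, Triton permeabilization and multiplexed antibody labeling that includes p53 (Cy5). Signal from the imaging is referenced to DMSO solvent controls.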

[9] = APR_HepG2_CellCycleArrest_72hr: Apredica 72-hour HepG2 Assay for Cell Cycle Arrest (AID 2282914); conditions: high-content imaging, actives raise or lower the signal
Summary of the method: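 Using multiplexed high-content imaging, HepG2 nuclei stained with Hoechst 33342 (2 ug/mL) were analysed for DNA content after fixation and permeabilization. Treatment lasted 72 hr across 0.39–200 uM in duplicate with final DMSO 0.5% v/v; DMSO served as negative control.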

[10] = APR_HepG2_CellLoss_72hr: Apredica 72-hour HepG2 Assay for Cell Loss (AID 2282915); conditions: high-content imaging
Summary of the method: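 HepG2 cells exposed 72 h to compound at 0.39–200 uM (10 concentrations, duplicate) in 0.5% DMSO. Fixed with 3.7% formaldehyde and Hoechst 33342-stained. Imaged at 20x; nuclear count gives cell number, fitted bidirectionally versus DMSO.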

[11] = APR_HepG2_P-H2AX_72hr: Apredica 72-hour HepG2 Assay for H2AX Phosphorylation (AID 2282916); conditions: imaging, actives raise or lower the signal;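 also: phospho-histone H2A.x immunostain intensity per cell marking DNA damage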
Summary of the method: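 HepG2 human liver cells were exposed for 72 hr to compounds at 0.39–200 uM (10 concentrations, duplicate per plate) in 0.5% v/v DMSO. Fixed, permeabilized cells were immunolabeled for phospho-histone H2A.x with Hoechst 33342 and imaged by HCS fluorescence; bidirectional fit versus DMSO.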

[12] = APR_HepG2_MitoMembPot_72hr: Apredica 72-hour HepG2 Assay for Mitochondrial Membrane Potential (AID 2282917); conditions: imaging, actives raise or lower the signal
Summary of the method: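 HepG2 cells dosed 72 hr with compound at 0.39–200 uM in duplicate, 0.5% v/v DMSO final. Mitochondria stained with 250 nM MitoTracker Red CMXRos for 30 min before formaldehyde fixation, imaged by high-content fluorescence; bidirectional fit versus DMSO.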

[13] = APR_HepG2_MitoticArrest_72hr: Apredica 72-hour HepG2 Assay for Mitotic Arrest (AID 2282918); conditions: high-content imaging, actives raise or lower the signal
Summary of the method: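 Using high-content imaging of fixed HepG2 cells, phospho-histone H3 signal was measured following a 72 hr incubation with ten-point compound dilutions up to 200 uM. DMSO served as the negative control and baseline for bidirectional curve fitting.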

[14] = APR_HepG2_MicrotubuleCSK_72hr: Apredica 72-hour HepG2 Assay for Microtubule CSK Stabilty (AID 2282919); conditions: HepG2 microtubule cytoskeleton, high-content imaging, actives raise or lower the signal
Summary of the method: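 HepG2 cells were exposed 72 hr to compound at 0.39–200 uM in duplicate (0.5% DMSO final), then fixed and permeabilized. Alpha-tubulin immunofluorescence was imaged by high-content microscopy, with bidirectional fitting against DMSO and taxol as positive control.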

[15] = APR_HepG2_P-H2AX_24hr: Apredica 24-hour HepG2 Assay for H2AX Phosphorylation (AID 2282920); conditions: high-content imaging, actives raise or lower the signal
Summary of the method: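 Human HepG2 liver cells, treated 24 hr with test chemicals (0.39–200 uM, final DMSO 0.5% v/v), are fixed and co-stained for phospho-H2A.x and c-Jun with Hoechst. Imaged intensity is fitted in both directions against DMSO controls.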

[16] = APR_HepG2_StressKinase_72hr: Apredica 72-hour HepG2 Assay for Stress Kinase (AID 2282921); conditions: HepG2 stress kinase (phospho-c-Jun) imaging, actives raise or lower the signal
Summary of the method: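 Cells were exposed for 72 h to ten concentrations (0.39–200 uM, duplicate) at 0.5% v/v DMSO final, then fixed with 3.7% formaldehyde, permeabilized and immunostained for phospho-c-Jun (Cy3 secondary) with Hoechst nuclear counterstain.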

[17] = APR_HepG2_StressKinase_24hr: Apredica 24-hour HepG2 Assay for Stress Kinase (AID 2282922); conditions: HepG2 stress kinase (phospho-c-Jun) imaging, actives raise or lower the signal
Summary of the method: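 HepG2 cells exposed 24 h to 0.39–200 uM compound in duplicate (0.5% v/v DMSO final). Cells fixed in 3.7% formaldehyde, permeabilized and immunostained for phospho-c-Jun; read by high-content fluorescence imaging, fitted bidirectionally against DMSO.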

[18] = APR_HepG2_p53Act_72hr: Apredica 72-hour HepG2 Assay for p53 Activation (AID 2282923); conditions: high-content imaging, actives raise or lower the signal;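 also: average cellular p53 protein immunofluorescence intensity in HepG2 cells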
Summary of the method: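 Cells were dosed for 72 hr with compounds at 0.39–200 uM in duplicate (final DMSO 0.5% v/v), then fixed in 3.7% formaldehyde, permeabilized with Triton X-100 and immunostained for p53 (Cy5) with Hoechst 33342 nuclear counterstain.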

[19] = APR_HepG2_MitoMass_72hr: Apredica 72-hour HepG2 Assay for Mitochondrial Mass (AID 2282924); conditions: high-content imaging, actives raise or lower the signal;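 also: MitoTracker Red CMXRos stain intensity per cell imaged as mitochondrial mass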
Summary of the method: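 HepG2 cells dosed 72 hr at 0.39–200 uM (0.5% DMSO), in duplicate. MitoTracker Red CMXRos 250 nM loaded 30 min before formaldehyde fixation; high-content fluorescence imaging, bidirectional fit versus DMSO.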

Measured: AC50

CCOc1nc(NC)nc(NC(=O)NS(=O)(=O)c2ccccc2C(=O)OC)n1
inactive: all assays above

COP(=S)(OC)Oc1ccc(SC)c(C)c1
active: [9] 54.3 µM
inactive: all other assays above

O=C(Nc1ccccc1)Nc1cnns1
active: [5] 68.9 µM | [10] 90.8 µM | [11] 93.6 µM | [13] 91.6 µM | [14] 78 µM
inactive: all other assays above
